The values below come from PubChem BioAssay (EPA / NIEHS).

The source made the active and inactive calls. Rule for the calls: active = hit-call score of the fitted dose curve at least 0.9, where 1 is the maximum; inactive = score below 0.9.

Read-out in test [1]: Vascular endothelial growth factor receptor 2 (Homo sapiens) (UniProt P35968)
In words: BSK_4H_VEGFRII: BioMAP Diversity Plus: 4H Assay for Vascular endothelial growth factor receptor 2 (VEGFR2) Biomarker Activity (AID 2283031).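 For AC50: cell-surface VEGFR2 protein level quantified by ELISA.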 The settings on record: primary human endothelial cells (HUVEC); actives raise or lower the signal. The essentials: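 HUVEC (human primary), 4H system; 24 h post-dose; VEGFRII by ELISA; bidirectional curve fit vs DMSO baseline; gain or loss of signal scored.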

Read-out in test [2]: Human Leukocyte Antigen - DR isotype (HLADR), HLA-DRA (gene 3122)
In words: BSK_BE3C_HLADR: BioMAP Diversity Plus: BE3C Assay for Human Leukocyte Antigen - DR isotype (HLADR) Biomarker Activity (AID 2283032). The settings on record: primary human bronchial epithelial cells; actives raise or lower the signal. A digest of the protocol:
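Human primary bronchial epithelial cells (BE3C system) exposed to compound for 24 hours; cell-surface HLA-DR measured by ELISA, fitted bidirectionally relative to DMSO. Total protein by SRB in parallel cultures tracked cytotoxicity.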

Read-out in test [3]: Vascular cell adhesion molecule 1 (VCAM1), VCAM1 (gene 7412)
The test can be described thus: BSK_4H_VCAM1: BioMAP Diversity Plus: 4H Assay for Vascular cell adhesion molecule 1 (VCAM1) Biomarker Activity (AID 2283033). The settings on record: primary human endothelial cells (HUVEC); actives raise or lower the signal. A digest of the protocol:
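Primary human umbilical vein endothelial cells, 4H stimulation system, treated for 24 h; cell-surface VCAM-1 quantified by ELISA. Bidirectional fitting against DMSO; cytotoxicity tracked by SRB total-protein staining in parallel cultures.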

Read-out in test [4]: Interferon-gamma inducible Protein 10 (IP10), CXCL10 (gene 3627)
The test can be described thus: BSK_BE3C_IP10: BioMAP Diversity Plus: BE3C Assay for Interferon-gamma inducible Protein 10 (IP10) Biomarker Activity (AID 2283034). The note with it: primary human bronchial epithelial cells; actives raise or lower the signal. The essentials: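 Primary human bronchial epithelial cells, with IP-10 measured by ELISA 24 hours after chemical dosing. Bidirectional fit against DMSO; cytotoxicity checked by SRB total protein staining in parallel cultures.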

Read-out in test [5]: Monokine induced gamma interferon (MIG), CXCL9 (gene 4283)
The test can be described thus: BSK_BE3C_MIG: BioMAP Diversity Plus: BE3C Assay for Monokine induced gamma interferon (MIG) Biomarker Activity (AID 2283035). The note with it: primary human bronchial epithelial cells; actives raise or lower the signal. The essentials: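 MIG level was determined by ELISA after 24 h chemical treatment of primary human bronchial epithelial cells. Values were fitted bidirectionally with DMSO as the negative control and activity baseline.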

Read-out in test [6]: Transforming growth factor beta 1 (TGFb1), TGFB1 (gene 7040)
In words: BSK_BE3C_TGFb1: BioMAP Diversity Plus: BE3C Assay for Transforming growth factor beta 1 (TGFb1) Biomarker Activity (AID 2283036). The note with it: primary human bronchial epithelial cells; actives raise or lower the signal. A digest of the protocol: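 Primary human bronchial epithelial cells dosed with chemical; TGF-b1 measured by ELISA 24 h after dosing. Bidirectional curve fitting against DMSO negative control; SRB total-protein staining in parallel cultures gauged cytotoxicity.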

Read-out in test [7]: Plasminogen activator inhibitor-1 (PAI1), SERPINE1 (gene 5054)
The test can be described thus: BSK_BE3C_PAI1: BioMAP Diversity Plus: BE3C Assay for Plasminogen activator inhibitor-1 (PAI1) Biomarker Activity (AID 2283037). The settings on record: primary human bronchial epithelial cells; actives raise or lower the signal. A digest of the protocol:
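Primary human bronchial epithelial cells (BE3C system) exposed 24 h; PAI-1 quantified by ELISA. Parallel sulforhodamine B staining of total protein flags cytotoxicity. Bidirectional fit versus DMSO.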

Read-out in test [8]: urokinase plasminogen activator (uPA), PLAU (gene 5328)
The test can be described thus: BSK_BE3C_uPA: BioMAP Diversity Plus: BE3C Assay for urokinase plasminogen activator (uPA) Biomarker Activity (AID 2283038).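 For outcome: uPA protein level quantified by ELISA in cell cultures; uPA read one day after compound addition.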 The settings on record: primary human bronchial epithelial cells; actives raise or lower the signal. The essentials: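 ELISA read-out of uPA in human lung primary bronchial epithelial cultures, 24 h post-dosing. Gain or loss of signal fitted bidirectionally relative to DMSO baseline; cytotoxicity checked in parallel cultures via SRB total protein stain.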

Read-out in test [9]: Urokinase-type plasminogen activator receptor (uPAR), PLAUR (gene 5329)
In words: BSK_BE3C_uPAR: BioMAP Diversity Plus: BE3C Assay for Urokinase-type plasminogen activator receptor (uPAR) Biomarker Activity (AID 2283039).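 For outcome: uPAR protein level measured by ELISA on the cells; cells exposed to compound for one day before measurement.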 The settings on record: primary human bronchial epithelial cells; actives raise or lower the signal. A digest of the protocol: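 Primary human bronchial epithelial cells dosed for 24 h; uPAR quantified by ELISA with bidirectional fitting against DMSO. Overt cytotoxicity assessed in parallel cultures by SRB total-protein staining (0.1% SRB, 560 nm).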

Read-out in test [10]: Interleukin-6 (IL6), IL6 (gene 3569)
The test can be described thus: BSK_CASM3C_IL6: BioMAP Diversity Plus: CASM3C Assay for Interleukin-6 (IL6) Biomarker Activity for (AID 2283040). The note with it: primary human coronary artery smooth muscle cells; actives raise or lower the signal.

Turning to `O=C(N[C@H]1CN2CCC1CC2)c1ccc2c(c1)OCCO2`, the result in test [1], in test [2], in test [3], in [4], in [5] and in [6] was inactive. Also, the outcome in [7], in [8], in test [9] and in test [10] was inactive.
As to `CCOP(=O)(OCC)SCCSCC`, the outcome in test [1], in test [2], in [3], in test [4], in [5] and in test [6] was inactive. Besides, the outcome in test [7], in [8] and in test [10] was inactive.
The AC50 is the concentration giving half of the maximal activity seen. As to `Nc1c(Oc2ccccc2)cc(O)c2c1C(=O)c1ccccc1C2=O`, the outcome in test [1], in test [2], in test [3], in test [4], in test [5] and in [6] was inactive. For the same compound, the outcome in test [8], in test [9] and in test [10] was inactive. Also, in test [7], the half-maximal activity concentration (AC50) is 2.43 µM (active).
Turning to `C#CCOC(=O)/C=C(C)/C=C/CC(C)CCCC(C)C` (centres undefined), the figures for the concentration at half-maximal activity (AC50) in [1], in test [3] and in test [4] were 31.5 µM (active), 26.4 µM (active) and 1.32 µM (active), respectively. Also, the outcome in [2], in [5], in test [6], in [7], in [8] and in test [10] was inactive.
As for `Cc1cccc(OP(=O)(Oc2cccc(C)c2)Oc2cccc(C)c2)c1`, the outcome in [1], in [2], in [3], in test [4], in test [5] and in [6] was inactive. In test [10], the outcome was inactive. Also, the half-maximal activity concentration (AC50) in test [7] is 2.76 µM (active); in test [8], 0.016 µM (active).
Consider `O=S(=O)(C(Cl)(Cl)Cl)C(Cl)(Cl)Cl`, for which the AC50 in test [1] was 0.327 µM (active); in [2], 3.17 µM (active); in [3], 1.43 µM (active); in test [4] it was 2.86 µM (active); in [5], 7.75 µM (active); in test [6] it was 9.08 µM (active). Moreover, the AC50 in test [7] was 3.87 µM (active); in [8], 5.31 µM (active); in [10] it was 1.61 µM (active).
As to `C[C@]12CC[C@@H](O)C[C@@H]1CC[C@@H]1[C@@H]2CC[C@]2(C)C(=O)CC[C@@H]12`, the outcome in test [1], in test [2], in test [3], in [4], in [5] and in test [6] was inactive. The result in test [7], in test [8] and in test [10] was inactive.
On to `Nc1ccc(N)cc1`, for which the outcome in [1], in test [3], in test [4], in [5], in test [6] and in test [7] was inactive. In addition, the result in test [8], in test [9] and in test [10] was inactive.
`O=[N+]([O-])c1cccc2ccccc12`: the outcome in [1], in [2], in test [3], in test [4], in test [5] and in test [6] was inactive. Also, the outcome in test [7], in test [8] and in [10] was inactive.
Take `OC(Cc1ccccc1Cl)(Cn1[nH]cnc1=S)C1(Cl)CC1` (centres undefined): the AC50 was 20 µM (active) in test [1]; 20 µM (active) in [2]; 20 µM (active) in [3]; 15.8 µM (active) in test [4]; 31.1 µM (active) in test [5]; 8.86 µM (active) in test [6]. In addition, the concentration at half-maximal activity (AC50) in [7] was 6.3 µM (active); in test [8] it was 20 µM (active); in test [9], 12.6 µM (active). Also, in [10], the result was inactive.
In the case of `CCCCOC(=O)COC(=O)c1ccccc1C(=O)OCCCC`, the outcome in [1], in test [2], in test [3], in test [4], in test [5] and in [7] was inactive. The result in [8], in [9] and in test [10] was inactive.
Regarding `O=S(=O)(c1ccc(Cl)cc1)c1cc(Cl)c(Cl)cc1Cl`, the result in test [1], in [5], in test [6], in [7], in [8] and in [9] was inactive. In test [10], the outcome was inactive. The AC50 in test [3] is 20 µM (active); in test [4], 28.6 µM (active).
For the compound `CC(C)=CC1C(C(=O)OCc2cccc(Oc3ccccc3)c2)C1(C)C` (centres undefined), the result in test [1], in [2], in [3], in test [4], in test [5] and in [6] was inactive. Further, the outcome in test [7], in test [8] and in test [10] was inactive.
On to `CC(C)O.CC(C)O.OCCN(CCO)CCO.OCCN(CCO)CCO.[Ti]`, for which the outcome in [1], in [2], in test [3], in [4], in test [5] and in test [6] was inactive. The outcome in test [7], in test [8] and in test [10] was inactive.
On to `C=CC(Cl)CCl` (centres undefined), for which the result in test [1], in test [2], in [3], in test [4], in [5] and in test [6] was inactive. Moreover, the result in test [7], in [8], in [9] and in [10] was inactive.
`OC(Cc1ccccc1Cl)(Cn1cncn1)C1(Cl)CC1` (centres undefined): the result in [1], in test [2], in [3], in test [4], in test [5] and in [6] was inactive. Also, the outcome in test [7], in test [8], in test [9] and in [10] was inactive.
